Structures are written as SMILES. Among all 360,000 compounds or so, about 11,000 (3.1%) were called active. Inconclusive results (about 2%) are left out. Cut-off read from the data, not from the text of the source: active = fluorescence intensity above about 16000; inconclusive = no clear call, values can overlap the other calls; inactive = below that. This excerpt belongs to a sample that is enriched for actives.

This assay is described as follows: compound fluorescence in toxin protease inhibitor counterscreen, primary screen, artefact control for toxin protease inhibitor project, biochemical, multiplex microsphere, HTS (AID 624483). The following applies: compound autofluorescence counterscreen, microsphere flow cytometry; stronger effect = higher value.
Regarding `Nc1nonc1-c1nc2ccccc2n1CCC(=O)O`, the fluorescence intensity is 23600 (active).
For `CC1CC(C)CN(CCCNC(=O)c2csc3c2CCCCC3)C1` (centres undefined) the value was 5260 (inactive); for `CCC(=NCCCO)c1c(O)n(-c2ccc(OC)cc2)c(=O)[nH]c1=O`, 3280 (inactive); for `COCCCNC(=S)NCCNc1nc2cc(C)c(C)cc2cc1C#N`, 4720 (inactive).
On to `O=C1OCCOC2CCCc3oc(-c4ccccc4)c1c32` (centres undefined), for which the fluorescence intensity was 5740 (inactive).
The value for `CC(=O)Nc1ccc(S(=O)(=O)N2CCN(S(=O)(=O)c3cccs3)CC2)cc1` was 6050 (inactive); that for `O=C(c1cc(-c2ccc(Cl)cc2)on1)N1CCN(c2ccccc2)CC1` was 4120 (inactive).
Consider `COCCNC(=O)C1(C)CCCN(Cc2cccc(F)c2)C1` (centres undefined), for which the fluorescence intensity is 2750 (inactive).
With `S=C1SCN(CCN2CCOCC2)CN1Cc1ccccc1`, the fluorescence intensity was 24500 (active).
Take `CC(=NCc1ccc2c(c1)OCO2)c1c(O)[nH]c(=O)[nH]c1=O`: the fluorescence intensity was 4690 (inactive).
With `O=C(NCc1cccs1)c1ccc(Br)o1`, the fluorescence intensity is 2540 (inactive).
With `CCOC(=O)c1ccc2c(c1)nc(C)n2CC`, the fluorescence intensity is 2830 (inactive).
In the case of `Cc1c(S(=O)(=O)NCc2ccccc2)c(=O)n(C)c(=O)n1C`, the fluorescence intensity is 4270 (inactive).
Consider `CCOC(=O)C1(CCc2ccccc2)CCN(Cc2ccco2)CC1`, for which the fluorescence intensity is 2080 (inactive).
Take `COC(=O)c1ccc(C2C(Oc3ccccc3C)C(=O)N2CCc2ccc(OC)c(OC)c2)cc1` (centres undefined): the fluorescence intensity was 2780 (inactive).
For `CC(=O)OCC(C)n1c(=O)c2ccccc2n1C(C)=O` (centres undefined), the fluorescence intensity is 6200 (inactive).
For `CC(C)CCn1c(CN(C)Cc2ccccc2)nc2c1c(=O)n(C)c(=O)n2C`, the fluorescence intensity is 21400 (active).
As to `CCOc1ccc(NC(=O)c2ccccc2NS(C)(=O)=O)cc1`, the fluorescence intensity was 9540 (inactive).
On to `Cc1ccc(C)c(NC(=S)NNC(=S)Nc2ccc(C(C)C)cc2)c1`, for which the fluorescence intensity was 3300 (inactive).
For `COCCNC(=O)c1cc2c(Br)ccc(Br)c2nc1N` the value was 4280 (inactive); for `Clc1ccc(CSc2nnc3c(n2)[nH]c2ccccc23)cc1`, 3690 (inactive); for `COc1ccc2cc(C(=O)NCC3CCCO3)[nH]c2c1` (centres undefined), 3630 (inactive).
Turning to `CSCCC(c1nnnn1Cc1ccccc1)N1CCN(C/C=C/c2ccccc2)CC1` (centres undefined), the fluorescence intensity was 6070 (inactive).
The value for `CCN1C(=O)[C@H]2[C@@H](c3ccc(C(F)(F)F)cc3)N[C@]3(CCCN(Cc4ccc(Br)cc4)C3=O)[C@H]2C1=O` was 3620 (inactive); that for `CC(=O)Nc1ccc(NC(=O)CSCc2cnn(-c3ccccc3)c2-n2cccc2)cc1` was 21800 (active).
As to `CC[C@@H]1CC2=C(C(=O)OC(C)(C)O2)[C@@H](CC)O1`, the fluorescence intensity was 5670 (inactive).
For `COc1cccc(OCCOc2cccc(/C=N/n3cnnc3)c2)c1`, the fluorescence intensity was 23900 (active).
Take `Cc1cc(C)cc(OCc2nnc(SCC(=O)OC3CCCCC3)o2)c1`: the fluorescence intensity is 19000 (active).
For `Cc1ccc(C(=O)Nc2ncccc2C)cc1S(=O)(=O)N1CCOCC1` the value was 5280 (inactive); for `CC(=O)Nc1nc(C)c(Cc2ccccc2)c(=O)[nH]1`, 2420 (inactive).
For `CCOC(=O)CN1CCC(c2ccccc2)CC1`, the fluorescence intensity was 2610 (inactive).
`CCOC(=O)c1ccc(NC(=O)CSc2nnc(COc3ccccc3OC)n2C)cc1`: the fluorescence intensity is 23600 (active).
Regarding `O=C1OC(OC(=O)c2ccccc2Br)C(N2CCOCC2)=C1Cl` (centres undefined), the fluorescence intensity is 6700 (inactive).
For `O=C(C1CCCO1)N1CCC(c2nc3ccccc3[nH]2)CC1` (centres undefined) the value was 9970 (inactive).
Turning to `Cn1c(CC(=O)Nc2ccc(F)cc2)nnc1SCC(=O)NC1CCCCC1`, the fluorescence intensity was 3940 (inactive).
The value for `C=C1C(=O)[C@]23C[C@H]1CCC2[C@@]1(C)C(C[C@@H]3O)[C@](C)(C(=O)O)CC[C@@H]1O` (some centres undefined) was 4260 (inactive).
Turning to `Cc1cccc2cc(CN(C(=O)c3cccs3)c3ccccc3)c(=O)[nH]c12`, the fluorescence intensity was 2690 (inactive).
Regarding `CCOC(=O)C1(C)CCCN(C(=O)c2cccc(Cl)c2)C1` (centres undefined), the fluorescence intensity was 3450 (inactive).
Consider `O=C(O)Cc1ccc(NC(=O)C2CCCCC2C(=O)O)cc1` (centres undefined), for which the fluorescence intensity is 4130 (inactive).
Turning to `Fc1cccc(Cc2c(-c3cccc(Cl)c3)nc3ccc(Br)cn23)c1`, the fluorescence intensity is 19700 (active).
Turning to `CC1Cc2[nH][nH]c(=O)c2C(C2CC2)O1` (centres undefined), the fluorescence intensity is 6380 (inactive).
As to `CC1(C(=O)NS(=O)(=O)c2ccc3ccccc3c2)CCN1C(=O)C1(c2ccc(Cl)cc2)CCC1` (centres undefined), the fluorescence intensity is 3400 (inactive).
Turning to `CCC1=[N+]([O-])C(C)(/C(C)=N\O)N(O)C1(C)C` (centres undefined), the fluorescence intensity was 9530 (inactive).
In the case of `COc1cc(C(O)c2nc(-c3cccc(C(=O)O)c3)cs2)ccc1F` (centres undefined), the fluorescence intensity is 3440 (inactive).
Turning to `c1ccc2c(CNn3cnnc3)cccc2c1`, the fluorescence intensity was 2660 (inactive).
Turning to `CCCCCCCCN1C(=O)[C@H](CC(=O)NCC23CC4CC(CC(C4)C2)C3)C[C@@]2(C(=O)OC)CCCCC=C12`, the fluorescence intensity is 5660 (inactive).
For the compound `CCc1cc2cc(OC)ccc2nc1SCC(=O)Nc1cc(OC)c(OC)cc1C(=O)O`, the fluorescence intensity was 4520 (inactive).
Regarding `CCN(CC)c1ncnc2c1ncn2[C@H]1CN(Cc2cccs2)C[C@@H](CO)O1`, the fluorescence intensity was 3720 (inactive).
As for `C/C=C/C(=O)Nc1ccc(N2CCN(c3ccc(C(F)(F)F)cn3)CC2)nc1`, the fluorescence intensity is 5380 (inactive).
As for `COC(=O)c1ccc(CSc2nncn2C)cc1`, the fluorescence intensity was 11000 (inactive).
As to `OC1CCCN(c2ncnc3c2nnn3Cc2c(F)cccc2Cl)C1` (centres undefined), the fluorescence intensity was 4220 (inactive).
On to `C/C(=N\NC(=S)Nc1ccc(C)cc1)c1cc2ccccc2o1`, for which the fluorescence intensity is 4230 (inactive).
For the compound `CNC(=O)c1csc(-c2ccccc2)n1`, the fluorescence intensity is 22300 (active).
Turning to `Cc1ccccc1N1CC(c2nc3ccccc3[nH]2)CC1=O` (centres undefined), the fluorescence intensity is 20000 (active).
On to `COc1ccccc1C(=O)Nc1ccc(Nc2ccccc2)cc1`, for which the fluorescence intensity was 4350 (inactive).
In the case of `CC(=O)c1cccc(-c2cnc3c(NC=O)cc(-c4ccc(N(C)C)cc4)cn23)c1`, the fluorescence intensity was 3260 (inactive).
For `O=C1NC[C@H](CCCCN2C[C@H](Cc3ccc(O)cc3)N(CC3CCCCC3)C(=O)C2=O)N(CCc2ccccc2)C1=O`, the fluorescence intensity is 4980 (inactive).
The value for `Cc1ccc(S(=O)(=O)N(C)C2(C)CCS(=O)(=O)C2)cc1` (centres undefined) was 21400 (active).
With `CCn1c2ccccc2c2cc(NC(=O)C/C(C)=N/NC(=O)c3ccccc3N)ccc21`, the fluorescence intensity was 23100 (active).
